Test results taken from PubChem BioAssay (Tox21).
Inconclusive results are not listed. Active and inactive are the calls of the source. Unless noted, calls follow the shape of the dose curve; as a rule, active = well fitted curve in the direction sought with a large enough effect in the repeat runs; inconclusive = weak or mixed curves; inactive = no such curve, though single readings can be large; an effect the other way counts as inactive or inconclusive.

Legend:
[1] = qHTS assay to identify small molecule antagonists of the glucocorticoid receptor (GR) signaling pathway - cell viability counter screen (AID 720693); conditions: GR-bla HeLa viability, CellTiter-Glo luminescence, 18 h, with 5 nM dexamethasone present; series mostly up to 58.5 µM; also: nearly all actives have a fitted effect of over 55% in size
[2] = qHTS assay for identifying genotoxic compounds that show differential cytotoxicity against isogenic chicken DT40 cell lines with known DNA damage response pathways - wild type cell line (AID 743012); conditions: DT40 wild type chicken cells viability, CellTiter-Glo, 40 h; series mostly up to 68.4 µM; also: nearly all actives have a fitted effect of over 60% in size; also: potency is read from the fitted curve at half-maximal effect
Summary of the method: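 Wild-type DT40 cells (300/well) exposed to compounds for 40 hours at 37 C/5% CO2. Viability read by CellTiter-Glo luminescence after 30 min at room temperature.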

[3] = qHTS assay for identifying genotoxic compounds that show differential cytotoxicity against isogenic chicken DT40 cell lines with known DNA damage response pathways - Rad54/Ku70 mutant cell line (AID 743015); conditions: DT40 Rad54/Ku70 mutant viability, CellTiter-Glo, 40 h; series mostly up to 66.8 µM; also: nearly all actives have a fitted effect of over 60% in size; also: potency is read from the fitted curve at half-maximal effect
[4] = qHTS assay to identify small molecule antagonists of the androgen receptor (AR) signaling pathway - cell viability counter screen (AID 743033; also: nearly all actives have a fitted effect of over 45% in size; also: potency is read from the fitted curve at half-maximal effect); conditions: AR-bla HEK293 viability, CellTiter-Glo luminescence, 16 h; series mostly up to 58.5 µM
[5] = biological target: Androgen receptor (Homo sapiens) (UniProt P10275); experiment: qHTS assay to identify small molecule antagonists of the androgen receptor (AR) signaling pathway (AID 743035; active = well fitted inhibition curve with a large enough effect in the signal ratio in the repeat runs, not every such curve was filed as active; the % refers to the signal ratio; also: potency is read from the fitted curve at half-maximal effect); conditions: HEK293 AR-UAS-bla, R1881-stimulated, beta-lactamase FRET, 16 h; series mostly up to 58.5 µM
Summary of the method: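 HEK293 cells stably carrying UAS-beta-lactamase reporter, 2,000/well, given compounds plus R1881 agonist and incubated 16 h at 37C. LiveBLAzer B/G FRET substrate then added for 2 h at room temperature before fluorescence reading.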

[6] = biological target: Androgen receptor (Homo sapiens) (UniProt P10275); experiment: qHTS assay to identify small molecule agonists of the androgen receptor (AR) signaling pathway (AID 743036; active = well fitted activation curve with a large enough effect in the signal ratio in the repeat runs, with a control signal flat, not every such curve was filed as active; the % refers to the signal ratio); conditions: HEK293 AR-UAS-bla GripTite, beta-lactamase FRET ratio, 16 h; series mostly up to 62.4 µM
Summary of the method: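 Quantitative HTS of the Tox21 10K library in HEK293 cells bearing a stably integrated UAS-controlled beta-lactamase reporter. Compound exposure lasted 16 h at 37C. Reporter activity was detected by FRET substrate fluorescence after 2 h at room temperature.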

[7] = biological target: Androgen receptor (Homo sapiens) (UniProt P10275); experiment: qHTS assay to identify small molecule agonists of the androgen receptor (AR) signaling pathway using the MDA cell line (AID 743040; also: nearly all actives have a fitted effect of over 20% in size; also: potency is read from the fitted curve at half-maximal effect); conditions: MDA-kb2 AR-luc cells, MMTV luciferase, 16 h; series mostly up to 70.3 µM
Summary of the method: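 After a 5 h incubation at 37C and 0% CO2, MDA-kb2 reporter cells were dosed with compounds in DMSO and kept 16 h under the same conditions. Luciferase activity was then read as luminescence with ONE-Glo.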

[8] = qHTS assay to identify small molecule antagonists of the androgen receptor (AR) signaling pathway using the MDA cell line - cell viability counter screen (AID 743041; also: nearly all actives have a fitted effect of over 45% in size); conditions: MDA-kb2 viability, CellTiter-Fluor, 16 h, cells co-treated with R1881 androgen agonist; series mostly up to 70.3 µM
Summary of the method: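 R1881-driven MDA-kb2 AR-luc cells, 3,000/well, were dosed with library compounds for 16 h; cell health came from CellTiter-Fluor fluorescence in the reporter wells.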

[9] = biological target: Androgen receptor (Homo sapiens) (UniProt P10275); experiment: qHTS assay to identify small molecule antagonists of the androgen receptor (AR) signaling pathway using the MDA cell line (AID 743042; also: nearly all actives have a fitted effect of over 55% in size); conditions: MDA-kb2 AR-luc, MMTV luciferase, R1881 antagonist, 16 h; series mostly up to 70.3 µM
Summary of the method: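 Antagonist mode: compounds plus R1881 agonist added to MDA-kb2 AR-luc cells, incubated 16 h at 37C. Luciferase reporter luminescence quantified, with multiplexed CellTiter-Fluor readout for cell viability.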

[10] = qHTS assay for identifying genotoxic compounds that show differential cytotoxicity against isogenic chicken DT40 cell lines with known DNA damage response pathways - Rev3 mutant cell line (AID 743014); conditions: chicken DT40 Rev3-/- viability, CellTiter-Glo, 40 h; series mostly up to 68.4 µM; also: nearly all actives have a fitted effect of over 55% in size; also: potency is read from the fitted curve at half-maximal effect

Measured: Potency

Androgen receptor (Homo sapiens), sequence (P10275 whole entry, looked up): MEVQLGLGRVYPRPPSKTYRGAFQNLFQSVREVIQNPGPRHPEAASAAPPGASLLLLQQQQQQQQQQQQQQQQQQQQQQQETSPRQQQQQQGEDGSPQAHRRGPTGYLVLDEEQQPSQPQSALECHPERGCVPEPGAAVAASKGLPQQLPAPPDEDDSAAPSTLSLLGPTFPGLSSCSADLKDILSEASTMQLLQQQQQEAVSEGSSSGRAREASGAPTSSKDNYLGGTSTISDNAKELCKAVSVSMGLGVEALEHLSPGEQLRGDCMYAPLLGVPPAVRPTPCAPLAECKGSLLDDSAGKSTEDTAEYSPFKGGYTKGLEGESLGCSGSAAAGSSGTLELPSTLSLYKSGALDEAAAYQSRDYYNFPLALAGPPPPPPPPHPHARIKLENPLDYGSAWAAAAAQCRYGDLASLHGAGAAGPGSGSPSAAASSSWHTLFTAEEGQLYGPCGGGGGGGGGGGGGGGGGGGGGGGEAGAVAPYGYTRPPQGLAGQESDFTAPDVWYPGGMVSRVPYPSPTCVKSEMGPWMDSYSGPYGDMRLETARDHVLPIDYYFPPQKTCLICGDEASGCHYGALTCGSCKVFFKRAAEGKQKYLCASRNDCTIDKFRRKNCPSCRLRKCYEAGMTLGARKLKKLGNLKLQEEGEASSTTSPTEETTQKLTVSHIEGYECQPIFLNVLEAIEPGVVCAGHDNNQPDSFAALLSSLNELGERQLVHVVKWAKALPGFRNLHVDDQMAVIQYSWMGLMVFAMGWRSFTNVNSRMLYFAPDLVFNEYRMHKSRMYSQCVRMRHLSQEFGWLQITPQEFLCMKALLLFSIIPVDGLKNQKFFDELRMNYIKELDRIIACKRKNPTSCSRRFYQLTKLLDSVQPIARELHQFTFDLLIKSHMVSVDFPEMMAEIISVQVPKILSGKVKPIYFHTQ

Cc1cccc(C)c1NC(=O)NC1=CCCN1C
not listed: [10]
inactive: all other assays above

CC[C@H]1NC(=O)[C@@H](NC(=O)c2ncccc2O)[C@@H](C)OC(=O)[C@H](c2ccccc2)NC(=O)[C@@H]2CC(=O)CCN2C(=O)[C@H](Cc2ccccc2)N(C)C(=O)[C@@H]2CCCN2C1=O
not listed: [10]
inactive: all other assays above

Cc1cc(C)c(NC(=O)C[C@H](CC(=O)O)c2cccc3ccccc23)c(C(=O)N2CCC3(CCCC3)CC2)c1
not listed: [5] | [10]
inactive: all other assays above

CCC(CN)CC(C)CCNCC(O)CNCC(C)CC(CC)CN (centres undefined)
not listed: [10]
inactive: all other assays above

CCOC(=O)c1c[nH]c2cc(OCC(C)C)c(OCC(C)C)cc2c1=O
not listed: [5] | [10]
inactive: all other assays above

OC[C@H]1O[C@@H](O[C@H]2[C@H](O)[C@@H](O)[C@H](O)O[C@@H]2CO)[C@H](O)[C@@H](O)[C@@H]1O
not listed: [6] | [10]
inactive: all other assays above

COc1ccc2c(c1)N(C[C@H](C)CN(C)C)c1ccccc1S2
inactive: [1] | [8]
active: [2] 11.4 µM | [10] 11.4 µM

NNc1nnc(Cc2ccncc2)c2ccccc12
not listed: [3] | [6]
inactive: all other assays above

CC(=O)[C@@]1(O)CC[C@H]2[C@@H]3C=C(Cl)C4=CC(=O)CC[C@]4(C)[C@H]3CC[C@@]21C
inactive: [1] | [4] | [8] | [9]
active: [2] 11.9 µM | [3] 23.7 µM | [5] 0.674 µM | [7] 0.596 µM

Cc1ccccc1CNc1ncnc2c1ncn2[C@@H]1O[C@H](CO)[C@@H](O)[C@H]1O
active: [2] 16.8 µM | [10] 21.1 µM
inactive: [1] | [4] | [8]

Nc1nc2c(c(=O)[nH]1)N(C=O)C(CNc1ccc(C(=O)N[C@@H](CCC(=O)O)C(=O)O)cc1)CN2 (some centres undefined)
not listed: [6] | [10]
inactive: all other assays above

Cc1ncc(COP(=O)(O)O)c(CN)c1O
inactive: [1] | [2] | [3] | [4]

C[C@]12CCC(=O)C[C@@H]1CC[C@@H]1[C@@H]2CC[C@]2(C)C=CC[C@@H]12
inactive: [1] | [2] | [10] | [4] | [8]

CCC(=O)O[C@@H]1CC(=O)O[C@H](C)C/C=C/C=C/[C@H](O)[C@H](C)C[C@H](CC=O)[C@H](O[C@@H]2O[C@H](C)[C@@H](O[C@H]3C[C@@](C)(O)[C@@H](OC(=O)CC)[C@H](C)O3)[C@H](N(C)C)[C@H]2O)[C@H]1OC
inactive: [1] | [2] | [10] | [4] | [8]

CN[C@@H]1[C@H](O[C@H]2[C@H](O[C@H]3[C@H](O)[C@@H](O)[C@H](N=C(N)N)[C@@H](O)[C@@H]3N=C(N)N)O[C@@H](C)[C@]2(O)CO)O[C@@H](CO)[C@H](O)[C@H]1O
not listed: [6] | [10]
inactive: all other assays above

OC[C@H]1OC([S-])[C@H](O)[C@@H](O)[C@@H]1O.[Au+] (some centres undefined)
inactive: [1] | [10] | [4] | [8]
active: [2] 10.6 µM

C#CCC(Cc1cnc2nc(N)nc(N)c2n1)c1ccc(C(=O)N[C@@H](CCC(=O)O)C(=O)O)cc1 (some centres undefined)
active: [2] 0.0106 µM | [3] 0.0237 µM | [4] 0.169 µM
not listed: [6] | [10]
inactive: all other assays above

C=CCN1CCCC1CNC(=O)c1cc(S(N)(=O)=O)cc(OC)c1OC (centres undefined)
inactive: [1] | [2] | [10] | [4] | [8]

CC(CN1c2ccccc2Sc2cccnc21)N(C)C (centres undefined)
active: [2] 29.8 µM
inactive: [1] | [10] | [4] | [8]
